# About 960 (1.5%) of roughly 66,000 compounds showed an effect of 50% or more. This excerpt belongs to a sample that is enriched for strong results.
# Tested on: Trypanosoma brucei
# Test: Trypanosoma brucei 72 hour study
# Assay type: functional, organism-based
# Design: scale not given: in the data most compounds retested in dose-response had high values
compound,measurement,setting,value
CC1CCCN(CCNC(=O)c2ccn(-c3ccc(F)cc3)n2)C1 (centres undefined),Percent Effect,"30.3 µM, […]",63.43%
same,Percent Effect,"10 mM, 10 mM as filed; unlikely as a test dose",1.661%
CC1CCCN(CCNC(=O)c2ccn(-c3cccc(F)c3)n2)C1 (centres undefined),Percent Effect,"30.3 µM, […]",1.994%
same,Percent Effect,"10 mM, 10 mM as filed; unlikely as a test dose",11.39%
COc1ccc(-n2ccc(C(=O)NCCN3CCCCCC3)n2)cc1,Percent Effect,"30.3 µM, […]",53.03%
same,Percent Effect,"10 mM, 10 mM as filed; unlikely as a test dose",-44.94%
CC1CCCN(CCNC(=O)c2ccn(-c3ccccc3)n2)C1 (centres undefined),Percent Effect,"30 µM, 30.03 µM",26.82%
COc1ccc(-n2ccc(C(=O)NCCN3CCCCC3)n2)cc1,Percent Effect,"30.3 µM, […]",-2.952%
same,Percent Effect,"10 mM, 10 mM as filed; unlikely as a test dose",-24.45%
CCCn1[nH]cc/c1=N\C(=O)CN1CCc2cnc(C(C)C)nc2C1,Percent Effect,10 µM,-28.74%
CCc1ocnc1C(=O)N1CCOC(c2nc(C)n[nH]2)C1 (centres undefined),Percent Effect,10 µM,-27.2%
same,Percent Effect,"30.3 µM, […]",-13.47%
Cc1ccc(CN2Cc3nnn(C)c3C(COCc3ccccc3)C2)s1.O=C(O)C(F)(F)F (centres undefined),Percent Effect,"30.3 µM, […]",-18.47%
Cn1cc(-c2ncc3c(c2C(=O)O)CCN(CC2CC2)C3)cn1.O=C(O)C(F)(F)F.O=C(O)C(F)(F)F,Percent Effect,"30.3 µM, […]",-26.37%
COCCC1(CNC(=O)Nc2ccnc(C)c2)CCCC1,Percent Effect,"30 µM, 30.03 µM",5.014%
CN(C)c1ncc(I)c(C2CCCN2C)n1.Cl (centres undefined),Percent Effect,"30.3 µM, […]",-5.31%
CCc1cnc(CN(C)C2CCN(CCn3cc(C#N)cn3)C2)o1 (centres undefined),Percent Effect,"30.3 µM, […]",-0.7137%
Cl.Cn1nc(C2CCN(C(=O)Cc3ccsc3)CC2)c2cccnc21,Percent Effect,"30.3 µM, […]",16.05%
CCS(=O)(=O)CC(=O)NC(C)c1ccc(F)cc1F (centres undefined),Percent Effect,"30.3 µM, […]",-61.88%
Cc1ccc(C)c(CS(=O)(=O)CC(=O)Nc2ccc(F)cc2F)c1,Percent Effect,"30.3 µM, […]",17.81%
Cc1ccc(C)c(CS(=O)(=O)CC(=O)NC(C)c2ccc(F)cc2F)c1 (centres undefined),Percent Effect,"30.3 µM, […]",56.23%
CS(=O)(=O)NC1CCN(C(=O)c2cc3ccccc3s2)C1 (centres undefined),Percent Effect,"30.3 µM, […]",-42.34%
CCC[C@@H]1CN(C(=O)c2cc3ccccc3s2)C[C@H]1NS(C)(=O)=O,Percent Effect,"30.3 µM, […]",55.32%
CCC[C@@H]1CN(C(=O)c2cnc3ccccc3c2)C[C@H]1NS(C)(=O)=O,Percent Effect,"30.3 µM, […]",-86.77%
CNc1ncc2c(n1)CN(c1cccc(OC)c1)C2=O,Percent Effect,"30.3 µM, […]",5.042%
O=C(CN1C(=O)CCC1=O)NCCc1nc(C2CC2)cc(C(F)(F)F)n1,Percent Effect,"30 µM, 30.03 µM",-18.17%
Clc1ccc(C2(CNC3=NCCN3)CCCCC2)cc1.I,Percent Effect,"30 µM, 30.03 µM",18.91%
CC(C)C(C)N(Cc1cnc2ccccc2n1)Cc1ccco1 (centres undefined),Percent Effect,"30 µM, 30.03 µM",81.63%
CCc1ccc(CN(Cc2ccco2)C(C)C(C)C)nc1 (centres undefined),Percent Effect,"30 µM, 30.03 µM",-19.36%
CC(C)C(C)N(Cc1ccccn1)Cc1ccco1 (centres undefined),Percent Effect,"30 µM, 30.03 µM",-27.64%
CCc1c(C)nc(N)nc1N1CCCC(c2nc(CCOC)no2)C1 (centres undefined),Percent Effect,"30 µM, 30.03 µM",-46.14%
C[C@@H]1CN(Cc2cccc(F)c2)C[C@]12CCN(Cc1cccnc1)C2=O.O=C(O)C(F)(F)F.O=C(O)C(F)(F)F,Percent Effect,"30.3 µM, […]",-74.2%
CCc1nnc2n1CCN(Cc1ncc(-c3ccc(Cl)cc3)o1)C2,Percent Effect,"30.3 µM, […]",-0.05411%
CCCOc1ccccc1CN[C@@H]1CCC[C@H]1Cc1cc(C)no1.O=C(O)CC(O)(CC(=O)O)C(=O)O,Percent Effect,"30.3 µM, […]",97.97%
Cc1cc(C[C@@H]2CCC[C@H]2NCc2ccccc2C)on1.O=C(O)CC(O)(CC(=O)O)C(=O)O,Percent Effect,"30.3 µM, […]",-2.54%
Cc1cc(C[C@@H]2CCC[C@H]2NCc2ccccc2F)on1.O=C(O)CC(O)(CC(=O)O)C(=O)O,Percent Effect,"30.3 µM, […]",34.89%
NC(=O)Cn1cc(NC(=O)NCCN2CCc3ccccc3C2)cn1,Percent Effect,10 µM,-24.97%
O=C(NC[C@H]1CCCC[C@H]1O)c1cccc2[nH]c(-c3ccco3)nc12,Percent Effect,"30.3 µM, […]",13.65%
same,Percent Effect,"10 mM, 10 mM as filed; unlikely as a test dose",-65.92%
O=C(NC[C@H]1CCCC[C@H]1O)c1cccc2[nH]c(-c3cccs3)nc12,Percent Effect,"30.3 µM, […]",101.4%
same,Percent Effect,"10 mM, 10 mM as filed; unlikely as a test dose",77.67%
O=C(NC[C@H]1CCCC[C@H]1O)c1ccc2nc(-c3ccco3)[nH]c2c1,Percent Effect,"30.3 µM, […]",17.46%
same,Percent Effect,"10 mM, 10 mM as filed; unlikely as a test dose",-68.89%
Cc1ccc(CN2C[C@@H](OCc3csc(C)n3)[C@H]3COC[C@H]32)s1.O=C(O)C(F)(F)F,Percent Effect,"30 µM, 30.03 µM",-8.753%
COc1ccc(CNC2CCc3ncnn3C2)cc1OCC1CC1 (centres undefined),Percent Effect,"30 µM, 30.03 µM",-28.92%
Cc1cc(-c2cnc(NC3CC3)nc2-c2ccc(C)o2)on1,Percent Effect,"30 µM, 30.03 µM",25.68%
Cc1cc(-c2cnc(NC3CCCC3)nc2-c2ccoc2)on1,Percent Effect,"30.3 µM, […]",19.37%
Cc1cc(-c2cnc(NC3CC3)nc2-c2ccoc2C)on1,Percent Effect,"30.3 µM, […]",6.625%
Cc1occc1-c1nc(NC2CCCC2)ncc1-c1ccccn1,Percent Effect,"30.3 µM, […]",66.93%
Cc1cc(-c2cnc(NC3CCCC3)nc2-c2ccoc2C)on1,Percent Effect,"30.3 µM, […]",30.38%
Cc1cc(-c2cnc(NC3CCCC3)nc2-c2ccco2)on1,Percent Effect,"30.3 µM, […]",60.69%
Cc1cc(-c2cnc(NC3CCCCC3)nc2-c2ccco2)on1,Percent Effect,"30.3 µM, […]",43.12%
Cc1cc(-c2cnc(NC3CCCC3)nc2-c2ccc(C)o2)on1,Percent Effect,"30.3 µM, […]",59.7%
Cc1cc(-c2cnc(NC3CC3)nc2-c2ccco2)on1,Percent Effect,"30.3 µM, […]",20.38%
